Compound activity (PubChem BioAssay)
GluA2 TARP mod: GluA2-stargazin AMPA receptor complex modulation; O88602+P19491; HEK293 GluA2+stargazin, membrane potential dye (FDSS), glutamate EC50; hits were called plate by plate, in both directions; calls only at 30 µM; 3.5% of 40,000 active;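 active = any of four per-well response measures lying three or more SD from its plate-wide compound average, in either direction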
Target sequence (O88602 whole entry, looked up): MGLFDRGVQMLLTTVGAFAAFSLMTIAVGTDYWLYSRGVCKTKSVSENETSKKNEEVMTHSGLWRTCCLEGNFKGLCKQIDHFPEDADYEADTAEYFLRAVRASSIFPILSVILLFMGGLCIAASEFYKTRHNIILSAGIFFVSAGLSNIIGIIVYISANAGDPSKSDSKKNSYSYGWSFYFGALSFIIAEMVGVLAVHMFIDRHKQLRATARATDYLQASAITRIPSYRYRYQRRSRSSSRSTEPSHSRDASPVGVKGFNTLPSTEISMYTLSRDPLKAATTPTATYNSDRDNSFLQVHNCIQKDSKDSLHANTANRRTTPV
Target sequence (P19491 whole entry, looked up): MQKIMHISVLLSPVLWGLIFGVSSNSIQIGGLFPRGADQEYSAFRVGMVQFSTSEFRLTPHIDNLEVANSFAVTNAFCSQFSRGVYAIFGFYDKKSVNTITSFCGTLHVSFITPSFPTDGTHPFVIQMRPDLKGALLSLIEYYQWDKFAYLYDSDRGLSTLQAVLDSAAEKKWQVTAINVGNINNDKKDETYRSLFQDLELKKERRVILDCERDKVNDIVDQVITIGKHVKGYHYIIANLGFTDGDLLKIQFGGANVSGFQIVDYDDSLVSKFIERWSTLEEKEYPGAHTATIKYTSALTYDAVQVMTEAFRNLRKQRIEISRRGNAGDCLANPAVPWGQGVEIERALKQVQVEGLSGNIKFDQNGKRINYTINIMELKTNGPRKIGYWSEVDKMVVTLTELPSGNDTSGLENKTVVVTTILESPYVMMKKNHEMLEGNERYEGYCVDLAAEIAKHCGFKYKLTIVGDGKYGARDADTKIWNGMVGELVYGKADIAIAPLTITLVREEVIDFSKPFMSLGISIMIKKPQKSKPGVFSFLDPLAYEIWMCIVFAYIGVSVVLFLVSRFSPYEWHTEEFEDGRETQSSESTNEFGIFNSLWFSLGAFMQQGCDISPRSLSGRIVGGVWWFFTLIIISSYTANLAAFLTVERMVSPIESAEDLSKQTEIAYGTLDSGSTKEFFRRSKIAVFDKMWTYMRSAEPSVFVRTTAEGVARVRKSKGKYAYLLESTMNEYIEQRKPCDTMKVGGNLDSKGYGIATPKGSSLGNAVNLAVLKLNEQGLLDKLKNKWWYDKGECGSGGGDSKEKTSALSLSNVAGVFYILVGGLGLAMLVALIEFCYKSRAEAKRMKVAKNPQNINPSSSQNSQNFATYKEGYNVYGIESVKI
GIRK2 act: Activates human GIRK2-containing potassium channels; 34,000 tested, under 10 active; activation (% efficacy), % for hits at 37.5 µM; P48051; HEK293 GIRK2/NPY4 cells, thallium flux fluorescence;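 active = primary screen hit, no activity in plain HEK293 cells, and in GIRK2-only cells above 5% efficacy rising with concentration; inactive = the rest, including fluorescent compounds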;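 note: efficacy is normalized control-subtracted fluorescence 15 s after thallium addition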
* hit, by the source's call; i = inactive; / = no result shown; + = active, no number. Shown is part of a subset that was picked to be rich in hits.

SMILES	GluA2 TARP mod	GIRK2 act
O=C(NCCCn1cccc1)c1ccccc1C(F)(F)F	i	i
O=C1Nc2ccccc2Oc2ccc(NS(=O)(=O)C3CCCCC3)cc21	+	/
Cc1cc(C)c(S(=O)(=O)N2CCN(c3c(C)cccc3C)CC2)c(C)c1	i	/
COC(=O)c1ccc2[nH]c(C)cc(=O)c2c1	i	i
Cc1cc(C)n(-c2nc3c(c(=O)n(CC(N)=O)c(=O)n3C)n2Cc2cccc(Cl)c2)n1	i	i
CC(=O)N1CCc2ccc(NC(=O)c3ccno3)cc21	+	i
Cc1ccc(S(=O)(=O)/C(C#N)=C/N2CCN(Cc3ccc4c(c3)OCO4)CC2)cc1C	i	i
Cn1c(=O)c(C(=O)NCCc2ccc(S(N)(=O)=O)cc2)cc2cccnc21	i	i
COc1ccc(Cl)cc1NC(=O)NCC1CCN(C(=O)Nc2ccc(F)cc2)CC1	i	i
NC(=O)c1ccsc1NC(=O)C1CCN(S(=O)(=O)c2ccc(Cl)cc2)CC1	+	i
O=C(Cc1ccc(-c2ccccc2)cc1)NCc1ccsc1	i	i
Cc1cc(C)nc(Nc2nc(N)c3ccccc3n2)n1	+	/
CN(c1ccsc1C(=O)Nc1cccc(Cl)c1)S(=O)(=O)c1ccccc1	i	i
CC(C(=O)Nc1ccc(Br)cc1)N1C(=O)c2ccccc2S1(=O)=O (centres undefined)	i	i
COc1cc(C2NC(=O)NC(O)(C(F)(F)F)C2C(C)=O)ccc1OCc1ccc(Cl)cc1 (centres undefined)	i	/
CC(=O)c1ccc(C(=O)Nc2sc3c(c2-c2nc4ccccc4s2)CCN(C(C)C)C3)cc1	i	/
COc1ccc(Cl)cc1C(=O)Nc1nnc(C2CCCCC2)o1	i	i
CC(=O)OC(Cn1nc(C)cc1C)Cn1c2ccccc2c2ccccc21 (centres undefined)	i	i
C=CCN1C(=O)SC(CC(=O)Nc2ccc(NC(C)=O)cc2)C1=O (centres undefined)	i	i
COc1cccc(C(CNC(=O)c2cccc([N+](=O)[O-])c2C)N2CCOCC2)c1 (centres undefined)	+	i
Cc1cccc(Cn2c(C3CC(=O)N(Cc4ccccc4)C3)nc3ccccc32)c1 (centres undefined)	+	/
O=C(Nc1onc2c1CSC2)c1cnc2ccccc2n1	i	i
O=C(Nc1ccc(Cl)cc1)N(CCCO)CC(O)Cn1c2ccccc2c2ccccc21 (centres undefined)	+	i
Cc1cc(C)c2c(n1)nn1c(NCc3ccccn3)cc(C)nc21	i	i
Cc1cccc(NC(=O)Cn2ccc3ccn(Cc4ccccc4F)c3c2=O)c1	/	i
SMILES	GluA2 TARP mod	GIRK2 act
COC(=O)c1ccc(NC(=O)Cc2csc(Nc3ccc(S(C)(=O)=O)cc3)n2)cc1	i	i
O=S(=O)(c1cccc(Cl)c1)N1CCN(c2ccc3nnc(-c4ccco4)n3n2)CC1	i	i
O=C(NCCOc1cccc(C(F)(F)F)c1)c1ccc(Cl)c([N+](=O)[O-])c1	i	i
CC1CCN(c2nc3c(c(=O)[nH]c(=O)n3C)n2CC(O)COc2ccc(Cl)cc2)CC1 (centres undefined)	i	/
CNC(=O)CSc1nc(-c2ccccc2)c(NC(=O)CCc2ccccc2)s1	+	i
COC(=O)C(C)OC1C(NC(C)=O)C(OCc2ccccc2)OC2COC(C)(C)OC21 (centres undefined)	i	/
COc1ccc(S(=O)(=O)c2c(C)cc(C)n(CC(=O)Nc3cc(OC)ccc3OC)c2=O)cc1	i	i
CCc1ccc(S(=O)(=O)NCCCn2nc(-c3ccc(F)cc3)ccc2=O)cc1	i	i
O=C(Nc1ccc2cn[nH]c2c1)c1ccc(=O)[nH]n1	+	i
O=S(=O)(NCC(O)c1ccc(C(F)(F)F)cc1)c1ccccc1Cl (centres undefined)	i	i
COc1cccc(C(CNC(=O)C2CCN(S(C)(=O)=O)CC2)N2CCOCC2)c1 (centres undefined)	i	i
O=C(NCC(c1ccsc1)N1CCc2ccccc2C1)C1CC1 (centres undefined)	+	i
COc1ccc(-c2nnc3ccc(OCCNC(=O)Nc4cccs4)nn23)cc1OC	+	i
O=C(NCCOc1ccc2nnc(-c3cccc(F)c3)n2n1)c1cc(-c2ccccc2)n[nH]1	+	i
CCn1nc(C(=O)Nc2nnc(CCSc3ccccc3)o2)cc1C	/	i
Cc1c(C)n2c3c(=O)n(CC(N)=O)c(=O)n(C)c3nc2n1-c1ccc(Br)cc1	i	/
O=S(=O)(Nc1cc(Cl)ccc1O)c1cc(Cl)ccc1Cl	+	i
O=C(/C=C/c1ccc2c(c1)OCO2)Nc1ccc2c(c1)CN(C(=O)C1CC1)CC2	i	i
CC(CNC(=O)C1CCN(c2cc(Oc3ccccc3)ncn2)CC1)c1ccccc1 (centres undefined)	i	i
Cc1cc(NC(=O)C(=O)NCC(c2ccccc2)N(C)C)c2ccccc2n1 (centres undefined)	i	i
O=C(CSc1nnc(-c2cccnc2)n1-c1ccccc1)c1ccccc1	i	i
CCOCCn1c(=NC(=O)c2ccn(C)n2)sc2cc(C(=O)OCC)ccc21	+	i
Cc1cccc(-c2nc3c(c(SCC(=O)N(C)C)n2)CCCC3)c1	i	i
CCOc1ccc(CCNc2nccn(-c3ccccc3OC)c2=O)cc1OCC	i	/
O=S(=O)(c1ccccc1)N1CCN(c2ccc(Nc3ccncc3)nn2)CC1	i	i
SMILES	GluA2 TARP mod	GIRK2 act
CCn1c(=O)c2c(nc(NCCCOC)n2C)n(C)c1=O	i	i
CCOc1cccc2cc(C(=O)NCc3ccncc3)c(=O)oc12	+	i
COc1cccc(N2CC(C(=O)NCCc3csc(-c4ccc(F)cc4)n3)CC2=O)c1 (centres undefined)	i	i
Cn1c(=O)c2ccc(C(=O)NC3CCCCC3)cc2n2c(SCC(N)=O)nnc12	+	i
Cc1ccccc1C(=O)N1CCC2(CC1)CC(=O)c1ccccc1O2	+	/
CC(C)C(=O)Nc1ccc(C(=O)NCCNC(=O)COc2ccccc2)cc1	i	i
Cc1cccc(Nc2ccc(N3CCN(C(=O)C4CCCO4)CC3)nn2)n1 (centres undefined)	/	i
COc1ccc(C(=O)NCCOc2cc(C)cc(C)c2)c(OC)c1	+	i
CCOC(=O)CCC(=O)N1CCN(CCNC(=O)c2ccsc2)CC1	i	i
CC1(C)COCN1C(=O)c1ccc(N2CCC(Cc3ccccc3)CC2)nn1	i	i
CCOC(=O)c1c(SCC(=O)NCCc2ccccc2)nc(=O)[nH]c1C	i	i
CCOC(=O)C1CCN(C(=O)Cc2csc(Nc3cccc(C(F)(F)F)c3)n2)CC1	+	i
CCCCCn1c(C)c(C)n2c3c(=O)n(C)c(=O)n(C)c3nc12	i	i
O=C(NCCCn1nc(-c2ccc(Cl)cc2)ccc1=O)Nc1ccc(F)cc1F	i	i
Cc1cc(N2CCCCC2)nc(N2CCN(C(=O)Cc3ccccc3)CC2)n1	+	i
CCc1c(C#N)c(SCCC(=O)NCc2ccc3c(c2)OCO3)nc2c1C(=O)CC(C)(C)C2	i	i
CCOc1ccc2ccccc2c1C(=O)NCC(c1ccc(OC)cc1)N1CCOCC1 (centres undefined)	+	/
Cn1cccc1C(CNC(=O)C1CCN(S(C)(=O)=O)CC1)N1CCCC1 (centres undefined)	+	i
Nc1c(-c2nc(-c3ccc(F)cc3)no2)nnn1-c1ccccc1C(F)(F)F	i	/
O=C(CSCc1ccccc1)NCC1CCN(C(=O)c2cc3ccccc3o2)CC1	i	i
Cc1ccc([N+](=O)[O-])cc1NC(=O)c1ccc(C(C)(C)C)cc1	+	i
Cc1cc(C(=O)Nc2nnc(-c3cc(C)n(C)n3)o2)nn1C	+	i
COc1ccccc1-c1cnn2c(N3CCN(CC#N)CC3)cc(C)nc12	i	i
CCOCC(=O)NCCN1CCC(c2cccs2)CC1	i	i
